Measured values published in PMC7862700, “An all-to-all approach to the identification of sequence-specific readers for epigenetic DNA modifications on cytosine”.

Tests used:
Assay in all cases: DAPPL (digital affinity profiling via proximity ligation, sequencing); 10 mM Tris-HCl pH 7.5, 50 mM NaCl, 1 mM DTT, 4% glycerol, room temperature, 30 min; GST-TFs on glutathione beads, 16-mer random dsDNA library, 0.1% formaldehyde crosslink after washing; high values mean tight binding
FLI1 = biological target: T1, FLI1 (Homo sapiens, UniProt Q01543 1-452); settings: protein: recombinant; tags: N-terminal GST; dsDNA, one strand shown
T1 sequence: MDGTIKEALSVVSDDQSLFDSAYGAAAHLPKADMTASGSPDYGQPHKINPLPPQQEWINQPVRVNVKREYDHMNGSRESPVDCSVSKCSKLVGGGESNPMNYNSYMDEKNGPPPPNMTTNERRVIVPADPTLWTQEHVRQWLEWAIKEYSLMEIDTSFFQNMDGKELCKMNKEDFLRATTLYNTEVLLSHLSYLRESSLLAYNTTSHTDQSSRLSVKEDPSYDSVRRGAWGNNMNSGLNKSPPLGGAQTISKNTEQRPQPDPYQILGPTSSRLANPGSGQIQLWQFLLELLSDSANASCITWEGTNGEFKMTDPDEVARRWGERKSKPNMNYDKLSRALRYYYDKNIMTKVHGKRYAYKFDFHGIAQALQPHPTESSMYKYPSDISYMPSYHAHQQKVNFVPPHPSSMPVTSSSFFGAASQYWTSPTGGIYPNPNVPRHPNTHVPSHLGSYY
How it was run: (§1)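 Sequencing on an Illumina NextSeq500 followed washing, crosslinking with 0.1% formaldehyde, proximity ligation (BsaI/T4 ligase, 1 h, 37 °C) and PCR amplification of pools that had been incubated for 30 min at room temperature with 200 nmole of a random double-stranded 16-mer DNA library in Tris/NaCl/DTT/glycerol buffer. Each pool held DNA-barcoded human transcription factors, expressed in yeast as GST fusions and captured on glutathione beads, plus a tag-only sample. Binding signal is a hexamer's read frequency for a factor divided by its frequency in the tag-only sample.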

ELK1 = biological target: T2, ELK1 (Homo sapiens, UniProt P19419 1-428); settings: protein: recombinant; tags: N-terminal GST; dsDNA, one strand shown
T2 sequence: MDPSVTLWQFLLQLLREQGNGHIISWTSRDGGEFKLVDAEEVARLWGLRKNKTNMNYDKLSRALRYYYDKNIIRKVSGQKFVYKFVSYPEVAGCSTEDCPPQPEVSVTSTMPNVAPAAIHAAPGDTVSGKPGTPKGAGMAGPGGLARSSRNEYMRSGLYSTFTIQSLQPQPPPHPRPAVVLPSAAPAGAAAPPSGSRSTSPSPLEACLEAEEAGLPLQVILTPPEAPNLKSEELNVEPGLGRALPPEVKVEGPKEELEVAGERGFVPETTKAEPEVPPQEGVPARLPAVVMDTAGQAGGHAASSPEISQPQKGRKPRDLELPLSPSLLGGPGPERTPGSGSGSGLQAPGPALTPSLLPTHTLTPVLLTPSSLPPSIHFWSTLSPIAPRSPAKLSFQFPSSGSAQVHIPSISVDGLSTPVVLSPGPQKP
How it was run: as §1

GABPA = biological target: T3, GABPA (Homo sapiens, UniProt Q06546 1-454); settings: protein: recombinant; tags: N-terminal GST; dsDNA, one strand shown
T3 sequence: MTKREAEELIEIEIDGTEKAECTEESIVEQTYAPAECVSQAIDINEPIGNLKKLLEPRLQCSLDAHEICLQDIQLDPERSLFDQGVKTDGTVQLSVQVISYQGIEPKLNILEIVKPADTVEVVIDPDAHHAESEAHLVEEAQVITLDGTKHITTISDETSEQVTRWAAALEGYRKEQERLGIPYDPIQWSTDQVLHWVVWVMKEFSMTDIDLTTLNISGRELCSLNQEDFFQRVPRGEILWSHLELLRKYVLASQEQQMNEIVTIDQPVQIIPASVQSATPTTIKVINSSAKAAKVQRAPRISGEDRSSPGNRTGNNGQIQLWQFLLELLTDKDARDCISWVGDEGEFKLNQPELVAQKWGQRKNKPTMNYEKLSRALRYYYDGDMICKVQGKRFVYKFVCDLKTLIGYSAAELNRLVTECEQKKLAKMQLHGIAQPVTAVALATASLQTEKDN
How it was run: as §1

ERG = biological target: T4, ERG (Homo sapiens, UniProt P11308 1-479); settings: protein: recombinant; tags: N-terminal GST; dsDNA, one strand shown
T4 sequence: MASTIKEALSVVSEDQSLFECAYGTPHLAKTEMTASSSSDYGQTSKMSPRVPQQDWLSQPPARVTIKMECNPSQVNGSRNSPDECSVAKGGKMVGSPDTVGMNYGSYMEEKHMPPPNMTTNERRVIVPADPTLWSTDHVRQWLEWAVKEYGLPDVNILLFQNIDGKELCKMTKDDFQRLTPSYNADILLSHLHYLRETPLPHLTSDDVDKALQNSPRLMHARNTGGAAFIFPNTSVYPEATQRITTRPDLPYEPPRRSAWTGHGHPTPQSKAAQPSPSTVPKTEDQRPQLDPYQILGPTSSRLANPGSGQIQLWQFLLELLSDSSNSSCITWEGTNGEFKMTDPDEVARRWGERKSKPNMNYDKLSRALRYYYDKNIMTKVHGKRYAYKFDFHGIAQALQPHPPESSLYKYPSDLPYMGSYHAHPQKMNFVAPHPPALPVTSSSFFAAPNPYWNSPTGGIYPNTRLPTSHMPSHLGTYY
How it was run: as §1

ELF1 = ELF1 (Homo sapiens, UniProt P32519 1-619); settings: protein: recombinant; tags: N-terminal GST; dsDNA, one strand shown
How it was run: as §1

EHF = biological target: T5, EHF (Homo sapiens, UniProt Q9NZC4 1-300); settings: protein: recombinant; tags: N-terminal GST; dsDNA, one strand shown
T5 sequence: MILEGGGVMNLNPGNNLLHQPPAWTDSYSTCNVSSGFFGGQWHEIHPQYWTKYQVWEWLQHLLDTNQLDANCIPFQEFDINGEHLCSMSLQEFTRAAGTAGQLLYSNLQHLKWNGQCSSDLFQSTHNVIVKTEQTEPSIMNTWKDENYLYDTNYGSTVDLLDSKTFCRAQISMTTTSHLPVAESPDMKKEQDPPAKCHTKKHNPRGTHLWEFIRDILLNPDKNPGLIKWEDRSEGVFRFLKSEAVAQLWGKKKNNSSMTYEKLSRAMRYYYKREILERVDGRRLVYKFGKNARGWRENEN
How it was run: as §1

SPI1 = SPI1 (Homo sapiens, UniProt P17947 1-270); settings: protein: recombinant; tags: N-terminal GST; dsDNA, one strand shown
How it was run: as §1

SPIB = SPIB (Homo sapiens, UniProt Q01892 1-262); settings: protein: recombinant; tags: N-terminal GST; dsDNA, one strand shown
How it was run: as §1

ELK3 = biological target: T6, ELK3 (Homo sapiens, UniProt P41970 1-407); settings: protein: recombinant; tags: N-terminal GST; dsDNA, one strand shown
T6 sequence: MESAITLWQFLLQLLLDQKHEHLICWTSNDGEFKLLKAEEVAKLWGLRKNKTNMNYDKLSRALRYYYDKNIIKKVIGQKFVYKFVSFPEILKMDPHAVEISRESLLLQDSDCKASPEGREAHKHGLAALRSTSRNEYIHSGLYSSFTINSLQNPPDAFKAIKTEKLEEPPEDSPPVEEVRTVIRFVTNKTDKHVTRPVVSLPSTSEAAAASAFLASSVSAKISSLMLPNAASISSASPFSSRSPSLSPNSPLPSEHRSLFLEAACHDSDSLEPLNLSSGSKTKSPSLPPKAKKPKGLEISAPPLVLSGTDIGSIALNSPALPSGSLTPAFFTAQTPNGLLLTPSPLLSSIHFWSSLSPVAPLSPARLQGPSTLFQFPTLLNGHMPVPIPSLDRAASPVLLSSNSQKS
How it was run: as §1

FEV = biological target: T7, FEV (Homo sapiens, UniProt Q99581 1-238); settings: protein: recombinant; tags: N-terminal GST; dsDNA, one strand shown
T7 sequence: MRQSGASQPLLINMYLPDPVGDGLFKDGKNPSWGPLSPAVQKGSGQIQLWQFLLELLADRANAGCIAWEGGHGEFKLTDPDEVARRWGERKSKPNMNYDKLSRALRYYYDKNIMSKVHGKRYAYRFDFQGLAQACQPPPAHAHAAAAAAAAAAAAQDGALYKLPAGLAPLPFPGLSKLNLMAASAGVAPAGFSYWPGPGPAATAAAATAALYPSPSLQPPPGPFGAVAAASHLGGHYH
How it was run: as §1

ETV5 = ETV5 (Homo sapiens, UniProt P41161 1-510); settings: protein: recombinant; tags: N-terminal GST; dsDNA, one strand shown
How it was run: as §1

HSF1 = HSF1 (Homo sapiens, UniProt Q00613 1-529); settings: protein: recombinant; tags: N-terminal GST; chain copies: 3; dsDNA, one strand shown
How it was run: as §1

SPIC = biological target: T8, SPIC (Homo sapiens, UniProt Q8N5J4 1-248); settings: protein: recombinant; tags: N-terminal GST; dsDNA, one strand shown
T8 sequence: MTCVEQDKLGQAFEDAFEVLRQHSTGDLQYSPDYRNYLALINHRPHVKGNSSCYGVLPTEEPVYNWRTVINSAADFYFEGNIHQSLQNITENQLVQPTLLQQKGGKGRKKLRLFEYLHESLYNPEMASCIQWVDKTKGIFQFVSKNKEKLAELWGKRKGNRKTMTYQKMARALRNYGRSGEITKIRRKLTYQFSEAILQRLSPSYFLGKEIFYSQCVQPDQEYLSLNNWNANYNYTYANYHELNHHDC
How it was run: as §1

ELF4 = ELF4 (Homo sapiens, UniProt Q99607 1-663); settings: protein: recombinant; tags: N-terminal GST; dsDNA, one strand shown
How it was run: as §1

ELK4 = biological target: T9, ELK4 (Homo sapiens, UniProt P28324-2 1-405); settings: protein: recombinant; tags: N-terminal GST; dsDNA, one strand shown
T9 sequence: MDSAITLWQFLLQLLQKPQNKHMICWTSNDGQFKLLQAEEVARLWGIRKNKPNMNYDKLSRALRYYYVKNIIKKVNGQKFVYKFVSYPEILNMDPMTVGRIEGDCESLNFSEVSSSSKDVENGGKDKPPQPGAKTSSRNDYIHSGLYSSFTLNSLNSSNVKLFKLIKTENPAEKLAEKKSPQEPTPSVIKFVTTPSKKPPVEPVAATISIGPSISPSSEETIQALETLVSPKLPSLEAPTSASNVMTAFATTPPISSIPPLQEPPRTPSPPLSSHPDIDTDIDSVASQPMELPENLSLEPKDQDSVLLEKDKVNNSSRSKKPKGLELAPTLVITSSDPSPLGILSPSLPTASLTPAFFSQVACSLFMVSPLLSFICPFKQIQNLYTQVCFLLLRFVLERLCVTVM
How it was run: as §1

ETV2 = biological target: T10, ETV2 (Homo sapiens, UniProt O00321 1-342); settings: protein: recombinant; tags: N-terminal GST; dsDNA, one strand shown
T10 sequence: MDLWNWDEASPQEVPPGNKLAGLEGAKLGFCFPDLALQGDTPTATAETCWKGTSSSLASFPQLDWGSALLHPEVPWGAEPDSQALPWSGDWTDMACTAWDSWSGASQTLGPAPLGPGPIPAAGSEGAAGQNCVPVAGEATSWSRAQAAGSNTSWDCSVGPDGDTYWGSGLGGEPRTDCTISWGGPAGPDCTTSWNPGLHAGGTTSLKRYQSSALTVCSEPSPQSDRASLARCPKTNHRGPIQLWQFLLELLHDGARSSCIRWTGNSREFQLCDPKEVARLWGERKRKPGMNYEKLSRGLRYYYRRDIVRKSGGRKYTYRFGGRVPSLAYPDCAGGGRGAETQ
How it was run: as §1

ELF3 = biological target: T11, ELF3 (Homo sapiens, UniProt P78545 1-371); settings: protein: recombinant; tags: N-terminal GST; dsDNA, one strand shown
T11 sequence: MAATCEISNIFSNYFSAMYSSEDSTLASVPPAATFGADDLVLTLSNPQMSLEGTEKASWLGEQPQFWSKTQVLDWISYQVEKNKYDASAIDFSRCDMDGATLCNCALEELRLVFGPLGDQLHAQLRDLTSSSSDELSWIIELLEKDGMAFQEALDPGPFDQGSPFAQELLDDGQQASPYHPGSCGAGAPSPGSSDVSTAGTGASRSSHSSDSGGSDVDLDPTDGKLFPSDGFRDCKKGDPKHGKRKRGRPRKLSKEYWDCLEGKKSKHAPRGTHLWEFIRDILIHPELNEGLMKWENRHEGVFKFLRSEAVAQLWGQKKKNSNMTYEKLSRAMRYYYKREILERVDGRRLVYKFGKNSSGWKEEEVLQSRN
How it was run: as §1

CRX = CRX (Homo sapiens, UniProt O43186 1-299); settings: protein: recombinant; tags: N-terminal GST; dsDNA, one strand shown
How it was run: as §1

ETV1 = ETV1 (Homo sapiens, UniProt P50549 1-477); settings: protein: recombinant; tags: N-terminal GST; dsDNA, one strand shown
How it was run: as §1

Sequence of ELF4 (Q99607 whole entry): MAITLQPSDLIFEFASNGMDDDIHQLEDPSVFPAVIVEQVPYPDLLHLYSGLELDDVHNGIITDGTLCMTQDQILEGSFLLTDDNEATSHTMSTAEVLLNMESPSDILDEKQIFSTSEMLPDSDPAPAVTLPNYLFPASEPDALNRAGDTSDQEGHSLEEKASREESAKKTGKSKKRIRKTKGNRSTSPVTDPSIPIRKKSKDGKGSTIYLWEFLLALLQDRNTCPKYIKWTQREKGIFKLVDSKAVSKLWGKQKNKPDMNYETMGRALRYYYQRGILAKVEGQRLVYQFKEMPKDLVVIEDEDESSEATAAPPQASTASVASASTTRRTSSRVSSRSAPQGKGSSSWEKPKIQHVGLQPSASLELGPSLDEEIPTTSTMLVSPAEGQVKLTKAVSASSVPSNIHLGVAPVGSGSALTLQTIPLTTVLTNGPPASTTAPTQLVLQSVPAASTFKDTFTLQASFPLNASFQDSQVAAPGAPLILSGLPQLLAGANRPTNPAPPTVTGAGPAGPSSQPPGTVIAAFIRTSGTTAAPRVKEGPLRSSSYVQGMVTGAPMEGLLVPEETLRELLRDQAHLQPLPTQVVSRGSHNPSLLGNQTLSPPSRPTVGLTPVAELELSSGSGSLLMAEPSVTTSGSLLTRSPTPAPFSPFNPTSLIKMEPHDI
Sequence of ETV1 (P50549 whole entry): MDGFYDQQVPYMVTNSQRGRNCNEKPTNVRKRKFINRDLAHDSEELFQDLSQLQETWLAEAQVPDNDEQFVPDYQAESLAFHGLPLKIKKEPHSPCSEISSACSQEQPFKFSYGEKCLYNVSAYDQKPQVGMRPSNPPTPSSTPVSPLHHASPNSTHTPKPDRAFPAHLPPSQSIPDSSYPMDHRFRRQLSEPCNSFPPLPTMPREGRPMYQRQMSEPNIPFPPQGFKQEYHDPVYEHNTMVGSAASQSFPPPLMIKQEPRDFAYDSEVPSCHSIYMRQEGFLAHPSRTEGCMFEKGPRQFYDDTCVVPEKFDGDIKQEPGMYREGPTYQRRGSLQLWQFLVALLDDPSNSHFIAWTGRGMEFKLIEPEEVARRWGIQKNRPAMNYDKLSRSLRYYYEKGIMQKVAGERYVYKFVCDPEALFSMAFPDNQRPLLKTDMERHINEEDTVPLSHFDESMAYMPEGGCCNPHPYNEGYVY
Sequence of ELF1 (P32519 whole entry): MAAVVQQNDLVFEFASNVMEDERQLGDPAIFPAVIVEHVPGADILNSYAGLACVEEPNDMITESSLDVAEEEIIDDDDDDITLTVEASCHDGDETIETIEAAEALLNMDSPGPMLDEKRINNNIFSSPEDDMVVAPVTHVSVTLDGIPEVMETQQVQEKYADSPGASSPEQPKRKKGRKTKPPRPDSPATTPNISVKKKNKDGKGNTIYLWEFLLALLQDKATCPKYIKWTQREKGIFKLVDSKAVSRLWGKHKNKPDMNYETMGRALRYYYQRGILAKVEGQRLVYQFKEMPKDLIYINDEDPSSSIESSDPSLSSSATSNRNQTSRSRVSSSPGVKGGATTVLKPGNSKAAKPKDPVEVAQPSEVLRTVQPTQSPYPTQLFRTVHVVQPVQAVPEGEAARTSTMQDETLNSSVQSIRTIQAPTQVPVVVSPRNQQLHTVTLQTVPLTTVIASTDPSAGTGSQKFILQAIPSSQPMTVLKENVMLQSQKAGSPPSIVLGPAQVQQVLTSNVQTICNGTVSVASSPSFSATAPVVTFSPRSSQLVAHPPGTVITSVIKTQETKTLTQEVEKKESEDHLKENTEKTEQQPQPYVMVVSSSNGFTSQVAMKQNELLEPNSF
Sequence of ETV5 (P41161 whole entry): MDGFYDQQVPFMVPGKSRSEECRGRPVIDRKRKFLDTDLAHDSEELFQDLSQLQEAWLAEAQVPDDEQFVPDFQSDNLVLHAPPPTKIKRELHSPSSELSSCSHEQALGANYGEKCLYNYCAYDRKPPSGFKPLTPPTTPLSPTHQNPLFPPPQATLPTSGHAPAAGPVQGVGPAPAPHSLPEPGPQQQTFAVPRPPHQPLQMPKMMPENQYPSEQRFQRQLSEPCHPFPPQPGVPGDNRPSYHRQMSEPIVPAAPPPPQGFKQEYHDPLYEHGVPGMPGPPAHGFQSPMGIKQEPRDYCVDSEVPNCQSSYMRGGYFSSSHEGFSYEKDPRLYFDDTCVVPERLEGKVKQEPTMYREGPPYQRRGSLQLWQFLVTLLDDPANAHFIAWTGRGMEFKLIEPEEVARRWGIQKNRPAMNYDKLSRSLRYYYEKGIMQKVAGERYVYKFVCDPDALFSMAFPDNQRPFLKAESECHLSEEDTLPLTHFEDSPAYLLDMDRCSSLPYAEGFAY
Sequence of CRX (O43186 whole entry): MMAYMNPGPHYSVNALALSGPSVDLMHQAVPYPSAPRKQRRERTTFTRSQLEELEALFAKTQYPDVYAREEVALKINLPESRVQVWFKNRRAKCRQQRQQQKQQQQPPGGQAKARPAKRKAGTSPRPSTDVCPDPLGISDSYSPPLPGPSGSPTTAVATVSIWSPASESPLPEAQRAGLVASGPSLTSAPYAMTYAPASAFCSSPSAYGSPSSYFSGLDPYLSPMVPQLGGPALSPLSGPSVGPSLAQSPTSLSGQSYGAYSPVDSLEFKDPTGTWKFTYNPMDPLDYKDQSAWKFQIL
Sequence of HSF1 (Q00613 whole entry): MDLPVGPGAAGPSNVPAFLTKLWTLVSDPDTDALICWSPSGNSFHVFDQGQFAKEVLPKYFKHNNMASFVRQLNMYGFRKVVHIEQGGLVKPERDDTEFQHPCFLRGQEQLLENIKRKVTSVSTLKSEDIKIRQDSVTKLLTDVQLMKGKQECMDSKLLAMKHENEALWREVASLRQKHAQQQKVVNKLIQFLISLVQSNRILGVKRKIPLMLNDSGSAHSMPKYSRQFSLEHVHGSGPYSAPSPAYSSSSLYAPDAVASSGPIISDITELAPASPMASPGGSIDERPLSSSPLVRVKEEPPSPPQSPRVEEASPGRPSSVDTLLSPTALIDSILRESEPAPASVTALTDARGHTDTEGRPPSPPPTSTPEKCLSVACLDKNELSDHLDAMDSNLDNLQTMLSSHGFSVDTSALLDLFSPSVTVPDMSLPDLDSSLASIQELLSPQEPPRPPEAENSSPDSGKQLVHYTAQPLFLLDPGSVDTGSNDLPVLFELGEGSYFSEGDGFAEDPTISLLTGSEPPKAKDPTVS
Sequence of SPIB (Q01892 whole entry): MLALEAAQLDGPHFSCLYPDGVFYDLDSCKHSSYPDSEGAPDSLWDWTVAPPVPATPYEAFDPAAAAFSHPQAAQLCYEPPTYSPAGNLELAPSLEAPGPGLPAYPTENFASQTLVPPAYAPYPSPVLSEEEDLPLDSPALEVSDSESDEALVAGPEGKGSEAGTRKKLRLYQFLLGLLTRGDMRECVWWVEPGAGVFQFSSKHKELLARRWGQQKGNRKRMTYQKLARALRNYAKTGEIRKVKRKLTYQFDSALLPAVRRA

Sequence: CAATTA
- binding signal (FLI1): 1.05 fold enrichment (6-mer frequency, TF over GST control)
- binding signal (ELK1): 1.11 fold enrichment (6-mer frequency, TF over GST control)
- binding signal (GABPA): 1.1 fold enrichment (6-mer frequency, TF over GST control)
- binding signal (ERG): 1.05 fold enrichment (6-mer frequency, TF over GST control)
- binding signal (ELF1): 1.1 fold enrichment (6-mer frequency, TF over GST control)
- binding signal (EHF): 1.07 fold enrichment (6-mer frequency, TF over GST control)
- binding signal (SPI1): 1.15 fold enrichment (6-mer frequency, TF over GST control)
- binding signal (SPIB): 1.16 fold enrichment (6-mer frequency, TF over GST control)
- binding signal (ELK3): 1.05 fold enrichment (6-mer frequency, TF over GST control)
- binding signal (FEV): 1.08 fold enrichment (6-mer frequency, TF over GST control)
- binding signal (ETV5): 1.16 fold enrichment (6-mer frequency, TF over GST control)
- binding signal (HSF1): 1.12 fold enrichment (6-mer frequency, TF over GST control)
- binding signal (SPIC): 1.05 fold enrichment (6-mer frequency, TF over GST control)
- binding signal (ELF4): 1.14 fold enrichment (6-mer frequency, TF over GST control)
- binding signal (ELK4): 1.05 fold enrichment (6-mer frequency, TF over GST control)
- binding signal (ETV2): 1.03 fold enrichment (6-mer frequency, TF over GST control)
- binding signal (ELF3): 1.22 fold enrichment (6-mer frequency, TF over GST control)
- binding signal (CRX): 1.25 fold enrichment (6-mer frequency, TF over GST control)
- binding signal (ETV1): 1.09 fold enrichment (6-mer frequency, TF over GST control)
